In PubChem BioAssay (NCI) one finds growth data, which are given here for 18 compounds.

Holding throughout (assay): NCI-60 one-dose screen, 48 h (100 = growth as untreated, 0 = no growth, -100 = all killed)
Details in all cases: 10 µM unless noted

For assay [1], the system named is RPMI-8226 leukemia.
For assay [2], the system named is OVCAR-8 ovarian.
The subject of assay [3] is OVCAR-5 ovarian.
In assay [4] the test system is OVCAR-4 ovarian.
Assay [5] relates to SK-OV-3 ovarian.
Assay [6] relates to IGROV1 ovarian.
The test system of assay [7] is OVCAR-3 ovarian.
The subject of assay [8] is HS 578T breast.
Assay [9] concerns NCI/ADR-RES ovarian.
Assay [10] relates to T-47D breast.
Assay [11] deals with BT-549 breast.
For assay [12], the system named is MDA-MB-435 melanoma.
For assay [13], the system named is SW-620 colon.
Assay [14] relates to MCF7 breast.
In assay [15] the test system is HCC-2998 colon.
Assay [16] deals with KM12 colon.
Assay [17] concerns HCT-116 colon.

This is part of a sample that, as a whole, favours compounds with a hit. Of some 83,000 tested, about 20% had one in any assay.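 A percent growth of 40 corresponds to 60% growth inhibition; 0 means no net growth; -100 means all cells died. Active threshold: below 10.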 A number with no mark means an inactive call. Active and inactive are the calls of the source.

As to `COc1cccc2c1-c1ccccc1C2=O`, the growth in [1] is 14.9%; in assay [2] it was 21.5%; in assay [3], 65.6%; in assay [4] it was 56.5%; in assay [5] it was 30.6%; in assay [6] it was 33.3%. For the same compound, the growth is -26.4% (active) in [7]; 19.6% in assay [8]; 8.62% (active) in assay [9]; 33.2% in assay [10]; -0.0616% (active) in [11]; -48.2% (active) in assay [12]. Further, the growth is 26.7% in [13], 24% in [14], 30.8% in [15] and 36% in [16].
As to `O=C1CC(c2ccc(O)c(O)c2)Oc2cc(O)c([C@@H]3O[C@H](CO)[C@@H](O)[C@H](O)[C@H]3O)c(O)c21` (stereo not given in full), the growth was 99.3% in assay [1]; 101% in assay [2]; 98.7% in [3]; 101% in [4]; 103% in assay [5]; 109% in assay [6]. For the same compound, the growth was 104% in [7]; 105% in assay [8]; 110% in [9]; 95.8% in assay [10]; 102% in assay [11]; 105% in [12]. In addition, the growth in assay [13] was 98.4%; in assay [14] it was 108%; in assay [15], 108%; in [16], 109%.
For `Cc1nccc2c3ccc(OCc4cn(-c5ccccc5)nn4)cc3n(CCCc3ccccc3)c12`, the growth in assay [1] was 31.6%; in [2] it was 55.6%; in assay [3], 91.2%; in assay [4] it was 71.2%; in assay [5] it was 69.7%; in [6] it was 89.1%. Moreover, the growth in assay [7] was 68.6%; in assay [8] it was 65.5%; in [10], 78.4%; in assay [11] it was 81.3%; in assay [12], 87.7%; in assay [13], 69%. The growth in assay [14] is 51.3%; in [17] it was 54%; in assay [15], 102%; in assay [16], 78%.
Take `COc1ccc(-n2cc(-c3ccc(Cl)c(Cl)c3)[nH]c2=O)cc1OC`: the growth in [1] is 97.6%; in assay [2], 94.6%; in assay [3], 90%; in assay [4] it was 89.9%; in [5], 101%; in assay [6] it was 102%. Besides, the growth was 111% in assay [7]; 102% in assay [8]; 92.1% in [10]; 94.2% in [11]; 99.7% in [12]; 73.5% in assay [13]. In addition, the growth in assay [14] is 84.7%; in [17] it was 90.4%; in [15], 96%; in assay [16], 95.3%.
With `O=C1c2ccccc2C(=O)c2c1oc1c2c(=O)[nH]c2ccccc21`, the growth is 62.7% in [1]; 35.6% in assay [2]; 102% in assay [3]; -5.49% (active) in assay [4]; 104% in [5]; 55.1% in assay [6]. Also, the growth in [7] is -14.8% (active); in [8] it was 88.3%; in [10] it was 22.5%; in assay [11] it was 73.9%; in assay [12] it was 83.7%; in [13], 89.2%. Moreover, the growth in [14] is 48.8%; in [17], 55.5%; in assay [15] it was 103%; in assay [16], 66.2%.
Take `CSc1cccc(NC(=O)Nc2nc3c(C)cccc3s2)c1`: the growth in [1] was 60.7%; in assay [2], 93.9%; in [3], 117%; in [4], 85%; in [5], 97.1%; in assay [6], 90.2%. For the same compound, the growth in [7] was 117%; in assay [8], 87.7%; in [10] it was 95%; in assay [11], 119%; in assay [12], 106%; in assay [13] it was 113%. Moreover, the growth was 76.4% in assay [14], 93% in assay [17], 106% in [15] and 107% in [16].
Regarding `COc1ccc(C2N(c3cc(OC)c(OC)c(OC)c3)C(=O)C2(F)F)cc1F` (stereo not given), the growth in assay [1] is 20.8%; in [2], 44.1%; in [3], 78.7%; in assay [4], 58.3%; in assay [5], 75.5%; in assay [6], 44.2%. The growth was 17.6% in assay [7]; 21.9% in [8]; 65.7% in assay [10]; 35% in [11]; 12.9% in [12]; 21.2% in [13]. The growth in [14] was 15.1%; in assay [17] it was 5.76% (active); in assay [15] it was 84.2%; in assay [16], 22.9%.
With `O=[N+]([O-])c1ccc(Oc2ccc(-c3ccccc3)cc2)cc1`, the growth in assay [1] was 75.2%; in assay [2], 92.1%; in assay [3], 99.2%; in [4], 69.6%; in [5], 92.6%; in assay [6], 85.3%. The growth in [7] was 99.3%; in assay [8], 93.2%; in [10], 60.6%; in [11] it was 79.6%; in assay [12] it was 101%; in assay [13], 99%. Besides, the growth is 84.4% in assay [14], 73.4% in assay [17], 92.2% in [15] and 89.5% in assay [16].
For the compound `CCCCc1n(Cc2ccc3ccccc3n2)cc[n+]1Cc1ccc2ccccc2c1`, the growth was -7.1% (active) in [1]; 2.38% (active) in [2]; 24% in assay [3]; 28.6% in assay [4]; -14% (active) in assay [5]; -14.7% (active) in assay [6]. For the same compound, the growth is 5.59% (active) in [7]; 16.6% in assay [8]; 101% in assay [9]; -0.345% (active) in assay [10]; -16.9% (active) in [11]; 1.33% (active) in [12]. Also, the growth is 11.2% in assay [13], -6.38% (active) in assay [15] and -42.4% (active) in assay [16].
Consider `COc1cc2c(cc1OC)C(Sc1ccc(Cl)cc1)c1c(nc(N)c(C#N)c1N)O2` (stereo not given), for which the growth was -24.2% (active) in [1]; 1.28% (active) in assay [2]; 10.8% in [3]; -14.8% (active) in assay [4]; 56.1% in assay [5]; -25.5% (active) in [6]. Besides, the growth in assay [7] was -69.6% (active); in [8], 30.8%; in assay [10], -3.7% (active); in assay [11] it was 1.72% (active); in assay [12], -43.8% (active); in [13], -63.1% (active). Besides, the growth is -52.2% (active) in assay [14], -70.6% (active) in [17], -48.1% (active) in [15] and -27.8% (active) in assay [16].
With `Clc1ccc2c(NCCCNC3CCCCC3)ccnc2c1`, the growth in assay [1] was 82%; in assay [2], 54.7%; in assay [3], 114%; in [4], 91.2%; in assay [5] it was 140%; in assay [6], 111%. Moreover, the growth in [7] is 109%; in [8] it was 108%; in assay [10], 108%; in [11], 107%; in assay [12], 84.6%; in [13], 111%. For the same compound, the growth in assay [14] is 90.7%; in assay [17], 64.5%; in assay [15], 91.3%; in assay [16] it was 101%.
In the case of `Nc1ccc2c(c1)C(=O)C(=O)c1c-2nc2ccccn12`, the growth in [1] is 14.7%; in assay [2], 8.18% (active); in assay [3], -47.4% (active); in [4] it was -95.4% (active); in assay [5], 30.7%; in assay [6], -40.3% (active). Further, the growth in [7] was -19.8% (active); in assay [8], -6.56% (active); in assay [9], 11.7%; in assay [10], -53.5% (active); in assay [11], -34.6% (active); in [12] it was -87.3% (active). In addition, the growth in assay [13] is 4.01% (active); in assay [14], -54.7% (active); in assay [15], 19.4%; in assay [16], 20%.
For the compound `CCOC(=O)c1c(C)nc2c(c1N)/C(=C/c1ccc[nH]1)C(=O)N2Cc1ccc(C(F)(F)F)cc1`, the growth is 104% in assay [1]; 28.5% in assay [2]; 74.5% in assay [3]; 12.6% in [4]; 21.9% in assay [5]; 54.7% in assay [6]. The growth was 47.7% in assay [7]; 38% in [8]; 24.8% in assay [10]; 58.4% in [11]; 90.9% in assay [12]; 66% in assay [13]. Further, the growth is 45.1% in assay [14], 28.4% in [17], 91.2% in [15] and 81.6% in assay [16].
As for `Cn1cc(-c2ccc3c(c2)ncn3-c2ccc(CC(=O)Nc3cc(C(C)(C)C)on3)cc2)cn1`, the growth in assay [1] is 76.8%; in assay [2], 41.4%; in assay [3] it was 22.8%; in [4], 12.3%; in assay [5], 7.18% (active); in assay [6] it was -27.7% (active). Besides, the growth in assay [7] was 32.4%; in assay [8], -7.52% (active); in [10], 35.5%; in assay [11] it was 31.5%; in assay [12] it was 34.8%; in assay [13], 33.7%. For the same compound, the growth in assay [14] was 26.9%; in assay [17] it was 16.6%; in assay [15], 76.3%; in [16], 16.3%.
For `COc1ccc2nc(-c3ccc(OC)c(OC)c3)cc(-c3nnc(SCC(=O)Nc4ccc(/C(C)=N\O)cc4)n3-c3ccccc3)c2c1`, the growth in [1] was 47.7%; in [2], 72.4%; in assay [3], 102%; in assay [4], 95.5%; in [5], 101%; in assay [6] it was 28.1%. Further, the growth in [7] was 87.8%; in assay [8], 72.2%; in assay [9], 77.2%; in assay [10], 45.8%; in assay [11] it was 56.4%; in assay [12], 84.9%. Also, the growth in assay [13] was 89.6%; in assay [15] it was 101%; in assay [16], 75.9%.
`Nc1ccc(C2=NN(C(=O)c3cc(-c4ccc(Cl)cc4)nc4ccccc34)C(c3ccc(Cl)cc3)C2)cc1` (stereo not given): the growth is 10.4% in [1]; 32.1% in assay [2]; 81.3% in assay [3]; 72.4% in [4]; 31.7% in assay [5]; 49.2% in assay [6]. The growth in [7] was 8.07% (active); in assay [8], 41.8%; in assay [10], 38%; in assay [11], 52.3%; in assay [12] it was -23.1% (active); in assay [13], 29.6%. In addition, the growth was 14.8% in assay [14], 23% in assay [17], 62.9% in assay [15] and 27.5% in [16].
As to `O=C(CCc1nnco1)c1nc2ccc([N+](=O)[O-])cc2[nH]1`, the growth in [1] was 129%; in assay [2] it was 105%; in assay [3] it was 108%; in assay [4], 105%; in assay [5], 107%; in assay [6] it was 97.6%. In addition, the growth in [7] is 105%; in assay [8], 102%; in assay [9] it was 104%; in assay [10] it was 101%; in [11], 106%; in assay [12], 106%. The growth was 106% in [13], 93.4% in assay [15] and 102% in assay [16].
For `Nc1c(C(=O)Nc2cccc3ccccc23)sc2nc3c(cc12)CCCCC3`, the growth was 24.9% in assay [1]; 21.4% in assay [2]; 44.1% in [3]; 56.6% in [4]; 29.1% in assay [5]; 44.3% in [6]. Moreover, the growth in [7] is -25.2% (active); in assay [8] it was 30%; in [10], 46.7%; in assay [11], 12.6%; in [12], -32.2% (active); in [13], 24.3%. The growth in [14] is 17.7%; in [17], 8.52% (active); in assay [15], 33.1%; in assay [16], 22.8%.
